{"source": "ChEMBL document CHEMBL5308541", "about": "“MAIP: An Open-Source Tool to Enrich High-Throughput Screening Output and Identify Novel, Druglike Molecules with Antimalarial Activity” (ACS Med Chem Lett, 2023)", "note": "In all, about 4,800 compounds went through this assay and about 420 (8.8%) showed an effect of 50% or more. The full list was thinned out, with strong results kept by preference.", "data": [{"tested_on": "Plasmodium falciparum", "test": "Confirmatory screen in NF54 nanoGlo assay, in single point, at 2uM, 72h", "format": "functional, Erythrocyte", "details": "timepoint 72 hour", "units": {"% Inhibition": "%"}, "values": [{"molecule": "Fc1ccc(N2CC[C@H](CN3CCC(c4c[nH]c5ccccc45)(c4c[nH]c5ccccc45)CC3)C2)cc1", "% Inhibition": 97}, {"molecule": "CN1CCC(N(C)c2ccccc2CNC[C@@H](O)c2cccc(Cl)c2)CC1", "% Inhibition": 23}, {"molecule": "CC(C)(C)c1ccc(CNC[C@H](O)c2ccc(F)cc2F)cc1", "% Inhibition": 95}, {"molecule": "CN(C)CC12CNCC1CN(c1ccnc3cc(Cl)ccc13)C2", "note": "(stereo not drawn)", "% Inhibition": 98}, {"molecule": "CN1CCN(c2ccc(C(F)(F)F)cc2NCc2cnc[nH]2)CC1", "% Inhibition": 62}, {"molecule": "Cc1ccc(CNc2ncnc(N)c2Cl)c(N2CCCC2)n1", "% Inhibition": 50}, {"molecule": "CN1C2CCC1CC(OC(=O)C1CCC(C(=O)OC3CC4CCC(C3)N4C)(c3ccccc3)c3ccccc31)C2", "note": "(stereo not drawn)", "% Inhibition": 49}, {"molecule": "O[C@@H](CNCc1ccc2c(c1)CCO2)c1ccc(F)c(F)c1", "% Inhibition": 61}]}]}
